AMPAR-TARP mod: GluA2-stargazin AMPA receptor complex modulation; actives 3.5% (n = 40,000); O88602+P19491; calls only at 30 µM; HEK293 GluA2+stargazin, membrane potential dye (FDSS), glutamate EC50; hits were called plate by plate, in both directions;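 active = any of four per-well response measures lying three or more SD from its plate-wide compound average, in either direction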
GIRK2 act: Activators of human GIRK2-containing channels; P48051; HEK293 GIRK2/NPY4 cells, thallium flux fluorescence; activation (% efficacy), % for hits at 37.5 µM; 34,000 tested, under 10 active; AID 1259324;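 active = primary screen hit, no activity in plain HEK293 cells, and in GIRK2-only cells above 5% efficacy rising with concentration; inactive = the rest, including fluorescent compounds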;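 also: efficacy is normalized control-subtracted fluorescence 15 s after thallium addition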
* marks the source's active call; other numbers are inactive results; i = inactive; . = no result given; + = active, no number; ! = not confirmed by another sample. Only a selection was taken, and hits are over-represented in it overall.

SMILES	AMPAR-TARP mod	GIRK2 act
COC(=O)c1ccccc1-n1c(=O)c2ccccc2c2ccccc2c1=O	i	.
Cc1cccc(C(=O)N2CCC3(CC2)CC(=O)c2ccccc2O3)c1	+	.
OCCCc1nc2ccccc2n1Cc1ccc(F)cc1	i	.
COc1ccc(-c2nnc3ccc(OCCNC(=O)NCc4ccccc4)nn23)cc1	+	i
O=C(NCC(O)(c1cccs1)C1CC1)C1(c2ccc(Cl)cc2)CCCC1 (centres undefined)	i	i
Cc1ccc(S(=O)(=O)Nc2nc(CCC(=O)NCCc3ccc(F)cc3)cs2)cc1	i	i
CCn1c(SCc2nc(-c3ccc(OC)cc3OC)no2)nc2ccccc2c1=O	i	.
COc1ccc(Cc2nc3ccccc3n2CC(=O)N2CCCCCC2)cc1OC	i	i
O=C(Cc1csc(SCC(=O)c2ccc3c(c2)OCO3)n1)NC1CCCC1	.	i
O=C(CCc1csc(NS(=O)(=O)c2ccc(F)cc2)n1)Nc1ccc(Cl)cc1	+	i
CS(=O)(=O)c1cccc(S(=O)(=O)Nc2ccc([N+](=O)[O-])cc2)c1	.	i
CC1=NN(c2ccccc2)C(=O)C1C(=O)c1ccc(S(=O)(=O)N2CCCCC2)cc1 (centres undefined)	i	i
COc1cc([N+](=O)[O-])cc2sc(NC(=O)c3ccno3)nc12	+	i
O=S(=O)(c1ccccc1)c1nc(-c2ccccc2Cl)oc1N1CCCC1	+	i
N#Cc1nc(-c2ccc(S(=O)(=O)N3CCCCCC3)cc2)oc1NCCCn1ccnc1	+	i
CCC1CCCCN1S(=O)(=O)c1cc(C)c(Br)cc1C (centres undefined)	i	.
Cc1cccc(C)c1NC(=O)COc1ccc2c(C)cc(=O)oc2c1C	i	.
COc1ccc(F)cc1S(=O)(=O)Nc1ccc(-c2ccc(=O)n(C)n2)cc1	i	i
COc1ccc(S(=O)(=O)NCC2CCN(C3CCCC3)CC2)cc1OC	i	i
CCOC(=O)C1=C(C)N=c2s/c(=C/c3cnn(C)c3)c(=O)n2C1c1ccc(OC)cc1 (centres undefined)	i	i
Cc1nc(NCCNC(=O)Nc2cccc(C)c2C)cc(N2CCOCC2)n1	.	i
CCc1ccc2c(c1)sc(=NC(=O)C1CCN(S(C)(=O)=O)CC1)n2CC(=O)OC	.	i
COc1ccc(Cl)cc1NC(=O)CN1CCN(C(C)=O)CC1	i	i
COc1ccc(C(=O)Nc2nnc(-c3cccs3)o2)cc1OC	+	.
CCOC(=O)C1CCN(C(=O)Cc2csc(Nc3cccc(C(F)(F)F)c3)n2)CC1	+	i
SMILES	AMPAR-TARP mod	GIRK2 act
COc1ccc(NC(=O)CSc2nc3ccccc3nc2N2CCOCC2)cc1	i	i
COc1ccc(CC(=O)N2CCOC(c3ccccc3)C2)cc1 (centres undefined)	.	i
O=C(NCc1ccsc1)c1ccc2c(c1)OCO2	i	i
COc1ccc2nc(N(CCN3CCOCC3)C(=O)/C=C/c3cccc([N+](=O)[O-])c3)sc2c1	+	i
CCN1CCN(C(=O)CCn2c(=S)[nH]c3ccccc3c2=O)CC1	i	.
Cc1ccc(C(CNC(=O)c2ccccc2C)N2CCOCC2)cc1 (centres undefined)	+	i
Cc1cc(C)cc(OCCNC(=O)Cn2cnc(C)cc2=O)c1	i	i
O=C(Nc1nnc(Cc2cccs2)o1)C1CCCN(S(=O)(=O)c2ccccc2)C1 (centres undefined)	.	i
O=C(Nc1ccccc1)N1CCN(Cc2nnnn2-c2ccccc2)CC1	i	i
C=CCN1CC(c2nc3ccccc3n2Cc2c(C)c(C)cc(C)c2C)CC1=O (centres undefined)	+	.
CC(C)N1CCC(CNC(=O)COc2ccccc2)CC1	.	i
COc1ccc(Cl)cc1S(=O)(=O)N1CCN(S(=O)(=O)c2cc(Cl)ccc2OC)CC1	i	.
COc1cc([N+](=O)[O-])ccc1NC(=O)c1ccc(=O)n(Cc2cccc(Cl)c2)c1	+	i
CCCCn1c(-c2ccc([N+](=O)[O-])cc2)nc2c(c(=O)c3ccccc3n2C)c1=O	+	.
CCOc1ccccc1NC(=O)Cn1nc(-c2ccc3c(c2)OCO3)ccc1=O	i	i
COc1ccc(OCCCC(=O)Nc2cccc(Br)c2)cc1	i	i
COc1ccc(S(=O)(=O)Nc2cccc(C(=O)Nc3sc4c(c3C(N)=O)CCCC4)c2)cc1	i	i
CC(C)NC(=O)c1ccc2c(=O)n(Cc3ccccc3)c3nnc(SCC(N)=O)n3c2c1	+	i
CC(=O)c1c(N(C)CCO)nc2ccc(Cl)cc2c1-c1ccccc1	.	i
Cc1cc(C)c2nc(NC(=O)c3cc(C)no3)sc2c1	i	i
COc1cc(OC)cc(C(=O)Nc2ccc(N3CCCC3=O)cc2)c1	i	i
COc1cccc(C(=O)Nc2sc3c(c2-c2nc4ccccc4s2)CCN(C(C)=O)C3)c1	i	.
COc1ccc(-c2nc(SC(CC(=O)NCCc3ccccc3)c3ccc(OC)cc3)n[nH]2)cc1 (centres undefined)	+	.
CCCc1c(C(=O)NC2CCCC2)nnn1-c1ccc(Cl)cc1	+	i
O=C(NCC1CCN(C(=O)Oc2ccccc2)CC1)C(=O)Nc1ccc2c(c1)OCCO2	i	i
SMILES	AMPAR-TARP mod	GIRK2 act
O=C(Nc1ccc([N+](=O)[O-])cc1)C(=O)N1CCC(O)CC1	i	.
O=C(Cn1cnc(-c2cccs2)cc1=O)NCCOc1ccc(-c2ccco2)nn1	+	i
COc1ccc(NC(=O)Nc2ccccc2C(F)(F)F)cc1N1CCCCC1=O	i	i
O=C(c1ccc(Br)o1)N(C(=O)N1CCCCC1)c1ccc(Cl)cc1	+	.
COc1ccc(C(=O)NCCn2ncc3c(N4CCCCCC4)ncnc32)cc1OC	i	i
COc1cc(NC(=O)CC(C)(C)C)ccc1N1CCCC1=O	i	i
CS(=O)(=O)c1ccc(CC(=O)Nc2nc(-c3nc4ccccc4s3)cs2)cc1	i	.
Cc1ccc(C)c(S(=O)(=O)NCCN2CCC(c3cccs3)CC2)c1	i	i
COc1cc(N2CCN(S(=O)(=O)c3cccc(C(F)(F)F)c3)CC2)nc(OC)n1	i	i
Cc1nnc(NC(=O)CCc2csc(NS(=O)(=O)c3ccccc3)n2)s1	+	i
COCCNC(=O)N1CC(c2nc(-c3cccc(C(F)(F)F)c3)no2)C1	.	i
Cc1ccc(C)c(S(=O)(=O)Nc2ccc(C(=O)NCCc3ccccc3)cc2)c1	i	.
COc1ccc(Cl)cc1NC(=O)NCC1CCN(C(=O)Nc2ccc(F)cc2)CC1	i	i
CCc1ccc(Oc2cc(N3CCC(C(=O)NCc4ccc(F)c(Cl)c4)CC3)ncn2)cc1	+	i
CN(C)C(CNC(=O)C1(c2ccc(Cl)cc2)CCCC1)c1ccsc1 (centres undefined)	+	i
O=C(N(CCc1ccccc1)Cc1ccccn1)C12CC3CC(CC(C3)C1)C2	+	i
O=C(NCC(c1ccsc1)N1CCc2ccccc2C1)C1CC1 (centres undefined)	+	i
CC(C)Sc1cccc(C(=O)Nc2sccc2C#N)c1	+	.
C=CCN1CC(c2nc3ccccc3n2Cc2ccc(Cl)c(Cl)c2)CC1=O (centres undefined)	i	.
Cc1ccc(NC(=O)N2CCC3(CC2)NC(=O)N(Cc2ccc(Cl)cc2)C3=O)cc1F	+	i
